Assay results: the supplement of paper PMC8728848
The full list was thinned out, with the strongest signals kept by preference.

How the values were obtained:
Assay in all cases: glycan array binding signal (z-score within array); higher = stronger binding
Conditions in all cases: glycan notation: IUPAC condensed, linker removed
[1] = biological target: Fuc(a1-2)Gal(b1-4)GlcNAc(b1-3)Gal(b1-4)GlcNAc(b1-3)Gal(b1-4)GlcNAc
How it was run: (§1)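 Glycan array data came from 3228 arrays in the Consortium for Functional Glycomics database, and only arrays with an available protein sequence were kept. Glycan names were put into IUPAC-condensed notation, and columns mapping to the same glycan were averaged. The binding signal is a within-array Z-score, averaged across arrays of one protein sequence run at different concentrations or buffers and across linkers. A negative Z-score can be read as non-binding.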

[2] = biological target: Fuc(a1-2)Gal(b1-4)[Fuc(a1-3)]GalNAc(b1-3)Gal(b1-4)[Fuc(a1-3)]GlcNAc
How it was run: as §1

[3] = biological target: Fuc(a1-2)Gal(b1-4)[Fuc(a1-3)]GalNAc(b1-3)Gal(b1-4)[Fuc(a1-3)]GlcNAc(b1-3)Gal(b1-4)[Fuc(a1-3)]GalNAc
How it was run: as §1

[4] = biological target: Fuc(a1-2)Gal(b1-4)[Fuc(a1-3)]GlcNAc
How it was run: as §1

[5] = biological target: Fuc(a1-2)[Gal(a1-3)]Gal
How it was run: as §1

[6] = biological target: Fuc(a1-2)[Gal(a1-3)]Gal(b1-4)[Fuc(a1-3)]GlcNAc
How it was run: as §1

[7] = biological target: Fuc(a1-2)[GalNAc(a1-3)]Gal
How it was run: as §1

[8] = biological target: Fuc(a1-3)GlcNAc
How it was run: as §1

[9] = biological target: Fuc(a1-3)[Gal(b1-4)]GlcNAc
How it was run: as §1

[10] = biological target: Gal(a1-2)Gal
How it was run: as §1

[11] = biological target: Gal(b1-3)[Neu5Ac(a2-6)]GalNAc
How it was run: as §1

[12] = biological target: Gal(b1-3)[Neu5Ac(b2-6)]GlcNAc
How it was run: as §1

[13] = biological target: Gal(b1-4)GlcNAc(b1-2)Man(a1-3)[Gal(b1-4)GlcNAc(b1-2)Man(a1-6)]Man(b1-4)GlcNAc(b1-4)GlcNAc
How it was run: as §1

[14] = biological target: Gal(b1-4)GlcNAc(b1-3)Gal(b1-4)GlcNAc(b1-3)Gal(b1-4)GlcNAc
How it was run: as §1

[15] = biological target: Gal(b1-4)GlcNAc(b1-3)[Gal(b1-4)GlcNAc(b1-6)]GalNAc
How it was run: as §1

[16] = biological target: Gal(b1-4)GlcNAc(b1-6)[Gal(b1-3)]GalNAc
How it was run: as §1

[17] = biological target: Gal6S(b1-4)Glc6S
How it was run: as §1

[18] = biological target: GalNAc(b1-4)GlcNAc
How it was run: as §1

[19] = biological target: GlcNAc(b1-3)GalNAc
How it was run: as §1

[20] = biological target: Kdn(a2-3)Gal(b1-4)GlcNAc
How it was run: as §1

[21] = biological target: Neu5Ac(a2-3)Gal(b1-4)[Fuc(a1-3)]GlcNAc
How it was run: as §1

[22] = biological target: Neu5Gc(a2-3)Gal(b1-3)GlcNAc
How it was run: as §1

B1: NakA (Mycobacterium tuberculosum) (protein)
chain: SVVKPTKVTVFSPDGGADNPGEADLAIDGNPATSWKTDIYTDPVPFPSFKNGVGLMLQLPQATVVGTVAIDVASTGTKVEIRSASTPTPATLEDTAVLTSATALRPGHNTISVEAAAPTSNLLVWISTLGTTDGKSQADISEITIYAASD
glycan array binding signal (z-score) [1]: 2.46 | glycan array binding signal (z-score) [2]: 1.53 | glycan array binding signal (z-score) [3]: 2.85 | glycan array binding signal (z-score) [4]: 2.46 | glycan array binding signal (z-score) [5]: 0.037 | glycan array binding signal (z-score) [6]: 2.29 | glycan array binding signal (z-score) [7]: 0.057 | glycan array binding signal (z-score) [8]: 3.17 | glycan array binding signal (z-score) [9]: -0.303 | glycan array binding signal (z-score) [10]: -0.019 | glycan array binding signal (z-score) [11]: -0.457 | glycan array binding signal (z-score) [12]: -0.353 | glycan array binding signal (z-score) [13]: -0.5 | glycan array binding signal (z-score) [14]: -0.502 | glycan array binding signal (z-score) [15]: -0.414 | glycan array binding signal (z-score) [16]: -0.553 | glycan array binding signal (z-score) [17]: -0.213 | glycan array binding signal (z-score) [18]: -0.305 | glycan array binding signal (z-score) [19]: -0.001 | glycan array binding signal (z-score) [20]: -0.507 | glycan array binding signal (z-score) [21]: -0.418 | glycan array binding signal (z-score) [22]: -0.404
